Assay results as given in the supplement of paper PMC10849652.
About 8,800 targets were measured; listed, in parts, are those with a hit and a random draw of the rest. About 0.5% of all pairs of compound and target were hits. Values without a mark were called inactive.

What was measured:
Test in all cases: log2 fold change, soluble protein after heating vs DMSO (PISA); higher = thermal stabilisation; K562 lysate, 10 uM; active = over 0.2 and 3.5 SD of the protein, either way, in both replicates (recomputed)
lapatinib = compound: CS(=O)(=O)CCNCc1ccc(-c2ccc3ncnc(Nc4ccc(OCc5cccc(F)c5)c(Cl)c4)c3c2)o1 [lapatinib]
Procedure, shortened: (§1)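 Values give the log-two fold change in thermal stability against solvent controls, from duplicates. Crude K562 extract at 1 mg/mL protein, made by dounce homogenisation in PBS pH 7.4 with 1 mM MgCl2, was treated with 10 μM compound for 30 min. After 3 min heating across 48°C-58°C, aliquots were pooled, adjusted to 0.5% NP-40 at 4°C and centrifuged at 21,000xg for 90 min. The supernatant was measured by TMTpro 16plex LC-MS/MS with channel sums equalised.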

pictilisib = compound: CS(=O)(=O)N1CCN(Cc2cc3nc(-c4cccc5[nH]ncc45)nc(N4CCOCC4)c3s2)CC1 [pictilisib]
Procedure, shortened: as §1

crizotinib = compound: C[C@@H](Oc1cc(-c2cnn(C3CCNCC3)c2)cnc1N)c1c(Cl)ccc(F)c1Cl [crizotinib]
Procedure, shortened: as §1

[1] = compound: C[C@H](C1=CC=C(C=C1)C(=O)NC2=C3C=CNC3=NC=C2)N
Procedure, shortened: as §1

duvelisib = compound: C[C@H](Nc1ncnc2nc[nH]c12)c1cc2cccc(Cl)c2c(=O)n1-c1ccccc1 [duvelisib]
Procedure, shortened: as §1

gandotinib = compound: Cc1cc(Nc2cc(CN3CCOCC3)c3nc(C)c(Cc4ccc(Cl)cc4F)n3n2)n[nH]1 [gandotinib]
Procedure, shortened: as §1

tozasertib = compound: Cc1cc(Nc2cc(N3CCN(C)CC3)nc(Sc3ccc(NC(=O)C4CC4)cc3)n2)n[nH]1 [tozasertib]
Procedure, shortened: as §1

doramapimod = compound: Cc1ccc(-n2nc(C(C)(C)C)cc2NC(=O)Nc2ccc(OCCN3CCOCC3)c3ccccc23)cc1 [doramapimod]
Procedure, shortened: as §1

bafetinib = compound: Cc1ccc(NC(=O)c2ccc(CN3CC[C@H](N(C)C)C3)c(C(F)(F)F)c2)cc1Nc1nccc(-c2cncnc2)n1 [bafetinib]
Procedure, shortened: as §1

[2] = compound: Cc1cccc(CC(=O)N2CCc3c2ccc(-c2cn(C)c4ncnc(N)c24)c3F)n1
Procedure, shortened: as §1

Sequence of UniProt Q92844 (Q92844 whole entry, looked up): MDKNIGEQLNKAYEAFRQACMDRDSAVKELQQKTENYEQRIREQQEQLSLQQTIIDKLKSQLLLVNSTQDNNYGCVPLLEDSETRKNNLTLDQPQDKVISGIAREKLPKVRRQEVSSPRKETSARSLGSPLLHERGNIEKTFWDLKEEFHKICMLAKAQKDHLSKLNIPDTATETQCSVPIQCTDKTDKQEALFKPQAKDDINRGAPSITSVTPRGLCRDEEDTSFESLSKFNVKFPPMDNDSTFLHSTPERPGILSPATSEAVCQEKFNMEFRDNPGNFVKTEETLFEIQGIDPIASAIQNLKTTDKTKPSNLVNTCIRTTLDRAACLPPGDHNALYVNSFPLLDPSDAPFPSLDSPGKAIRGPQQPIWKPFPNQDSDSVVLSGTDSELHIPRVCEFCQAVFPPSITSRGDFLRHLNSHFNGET
Sequence of UniProt Q13242 (Q13242 whole entry, looked up): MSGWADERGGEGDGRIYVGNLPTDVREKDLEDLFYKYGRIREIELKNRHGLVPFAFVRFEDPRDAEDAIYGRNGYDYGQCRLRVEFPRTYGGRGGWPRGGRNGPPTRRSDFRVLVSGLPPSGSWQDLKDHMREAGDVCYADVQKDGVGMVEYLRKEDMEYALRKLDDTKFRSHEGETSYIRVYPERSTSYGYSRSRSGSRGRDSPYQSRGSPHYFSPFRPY
Sequence of UniProt Q15208 (Q15208 whole entry, looked up): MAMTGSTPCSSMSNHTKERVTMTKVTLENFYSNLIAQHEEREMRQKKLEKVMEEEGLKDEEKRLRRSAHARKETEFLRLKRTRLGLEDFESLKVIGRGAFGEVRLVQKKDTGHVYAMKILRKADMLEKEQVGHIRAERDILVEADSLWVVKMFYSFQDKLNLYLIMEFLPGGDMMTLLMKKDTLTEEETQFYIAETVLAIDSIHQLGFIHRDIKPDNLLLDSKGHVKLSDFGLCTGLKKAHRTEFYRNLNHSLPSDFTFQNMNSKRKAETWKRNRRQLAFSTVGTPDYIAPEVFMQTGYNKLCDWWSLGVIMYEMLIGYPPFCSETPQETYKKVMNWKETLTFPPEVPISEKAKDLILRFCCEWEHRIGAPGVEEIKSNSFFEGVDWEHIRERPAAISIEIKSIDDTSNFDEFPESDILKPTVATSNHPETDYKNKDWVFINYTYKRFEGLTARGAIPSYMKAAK
Sequence of UniProt O95347 (O95347 whole entry, looked up): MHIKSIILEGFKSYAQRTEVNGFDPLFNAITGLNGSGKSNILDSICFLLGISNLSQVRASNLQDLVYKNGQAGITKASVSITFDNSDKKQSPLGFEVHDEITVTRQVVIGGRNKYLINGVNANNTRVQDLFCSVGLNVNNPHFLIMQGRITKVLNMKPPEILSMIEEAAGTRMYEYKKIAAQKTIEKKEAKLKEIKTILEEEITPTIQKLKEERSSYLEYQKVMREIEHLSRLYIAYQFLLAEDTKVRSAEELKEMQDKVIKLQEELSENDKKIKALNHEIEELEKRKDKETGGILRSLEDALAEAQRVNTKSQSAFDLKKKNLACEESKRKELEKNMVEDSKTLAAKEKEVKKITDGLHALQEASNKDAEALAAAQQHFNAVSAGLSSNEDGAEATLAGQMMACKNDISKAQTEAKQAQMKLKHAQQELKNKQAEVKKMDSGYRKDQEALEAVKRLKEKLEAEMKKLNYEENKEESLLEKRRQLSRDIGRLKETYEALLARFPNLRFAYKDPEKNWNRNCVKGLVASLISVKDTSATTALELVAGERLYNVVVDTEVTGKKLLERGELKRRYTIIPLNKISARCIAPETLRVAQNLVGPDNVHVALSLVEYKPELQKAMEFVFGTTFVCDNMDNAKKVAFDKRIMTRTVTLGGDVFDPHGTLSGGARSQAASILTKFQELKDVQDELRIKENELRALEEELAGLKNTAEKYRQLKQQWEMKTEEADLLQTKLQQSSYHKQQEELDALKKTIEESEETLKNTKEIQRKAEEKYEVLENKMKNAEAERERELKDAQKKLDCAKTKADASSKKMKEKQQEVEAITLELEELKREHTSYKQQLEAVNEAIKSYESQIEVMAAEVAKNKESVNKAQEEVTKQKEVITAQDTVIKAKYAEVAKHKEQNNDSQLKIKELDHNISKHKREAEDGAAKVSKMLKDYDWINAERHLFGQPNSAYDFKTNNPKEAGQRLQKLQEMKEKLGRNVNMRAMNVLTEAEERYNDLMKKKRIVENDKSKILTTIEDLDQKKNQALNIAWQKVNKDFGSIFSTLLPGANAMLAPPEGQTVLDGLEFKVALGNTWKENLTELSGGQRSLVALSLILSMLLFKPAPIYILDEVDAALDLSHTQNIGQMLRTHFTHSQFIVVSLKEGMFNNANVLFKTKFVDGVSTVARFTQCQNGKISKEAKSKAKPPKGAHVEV
Sequence of UniProt Q14849 (Q14849 whole entry, looked up): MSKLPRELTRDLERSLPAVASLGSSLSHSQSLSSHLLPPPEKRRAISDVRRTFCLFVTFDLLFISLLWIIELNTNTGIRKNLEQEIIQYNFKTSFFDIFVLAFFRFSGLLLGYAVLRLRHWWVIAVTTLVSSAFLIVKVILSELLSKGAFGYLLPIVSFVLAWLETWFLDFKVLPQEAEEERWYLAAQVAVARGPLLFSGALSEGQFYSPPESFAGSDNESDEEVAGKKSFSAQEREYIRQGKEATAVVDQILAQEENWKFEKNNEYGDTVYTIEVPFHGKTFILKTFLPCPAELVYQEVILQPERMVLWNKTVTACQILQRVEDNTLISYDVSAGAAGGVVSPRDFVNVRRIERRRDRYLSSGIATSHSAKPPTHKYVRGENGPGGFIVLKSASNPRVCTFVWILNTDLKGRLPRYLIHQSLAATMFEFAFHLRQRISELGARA
Sequence of UniProt Q9UJC5 (Q9UJC5 whole entry, looked up): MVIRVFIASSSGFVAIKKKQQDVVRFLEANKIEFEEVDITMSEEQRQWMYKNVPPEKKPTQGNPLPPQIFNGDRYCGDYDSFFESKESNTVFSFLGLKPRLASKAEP
Sequence of UniProt P52630 (P52630 whole entry, looked up): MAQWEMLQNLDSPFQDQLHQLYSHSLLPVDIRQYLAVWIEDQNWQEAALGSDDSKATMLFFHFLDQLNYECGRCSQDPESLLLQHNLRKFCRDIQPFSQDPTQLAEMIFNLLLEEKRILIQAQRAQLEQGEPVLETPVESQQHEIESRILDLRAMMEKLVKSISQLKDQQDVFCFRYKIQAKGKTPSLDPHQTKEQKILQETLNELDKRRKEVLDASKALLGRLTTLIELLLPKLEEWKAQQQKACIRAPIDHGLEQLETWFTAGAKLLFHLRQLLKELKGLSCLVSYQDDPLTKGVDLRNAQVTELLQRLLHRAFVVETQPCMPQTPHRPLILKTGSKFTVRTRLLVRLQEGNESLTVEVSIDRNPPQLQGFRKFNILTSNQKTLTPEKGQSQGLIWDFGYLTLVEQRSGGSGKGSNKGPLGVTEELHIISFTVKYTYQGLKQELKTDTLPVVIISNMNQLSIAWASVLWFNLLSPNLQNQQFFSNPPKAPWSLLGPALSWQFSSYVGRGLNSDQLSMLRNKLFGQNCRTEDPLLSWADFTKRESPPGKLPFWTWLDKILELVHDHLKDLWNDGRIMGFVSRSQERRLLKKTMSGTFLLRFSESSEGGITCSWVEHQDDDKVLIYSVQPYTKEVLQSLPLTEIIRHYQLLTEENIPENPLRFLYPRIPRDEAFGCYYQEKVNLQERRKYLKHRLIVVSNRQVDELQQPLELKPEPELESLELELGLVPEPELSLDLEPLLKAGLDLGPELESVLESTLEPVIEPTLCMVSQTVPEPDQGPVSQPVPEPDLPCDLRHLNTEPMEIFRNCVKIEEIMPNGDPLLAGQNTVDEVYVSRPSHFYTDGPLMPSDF
Sequence of UniProt Q15022 (Q15022 whole entry, looked up): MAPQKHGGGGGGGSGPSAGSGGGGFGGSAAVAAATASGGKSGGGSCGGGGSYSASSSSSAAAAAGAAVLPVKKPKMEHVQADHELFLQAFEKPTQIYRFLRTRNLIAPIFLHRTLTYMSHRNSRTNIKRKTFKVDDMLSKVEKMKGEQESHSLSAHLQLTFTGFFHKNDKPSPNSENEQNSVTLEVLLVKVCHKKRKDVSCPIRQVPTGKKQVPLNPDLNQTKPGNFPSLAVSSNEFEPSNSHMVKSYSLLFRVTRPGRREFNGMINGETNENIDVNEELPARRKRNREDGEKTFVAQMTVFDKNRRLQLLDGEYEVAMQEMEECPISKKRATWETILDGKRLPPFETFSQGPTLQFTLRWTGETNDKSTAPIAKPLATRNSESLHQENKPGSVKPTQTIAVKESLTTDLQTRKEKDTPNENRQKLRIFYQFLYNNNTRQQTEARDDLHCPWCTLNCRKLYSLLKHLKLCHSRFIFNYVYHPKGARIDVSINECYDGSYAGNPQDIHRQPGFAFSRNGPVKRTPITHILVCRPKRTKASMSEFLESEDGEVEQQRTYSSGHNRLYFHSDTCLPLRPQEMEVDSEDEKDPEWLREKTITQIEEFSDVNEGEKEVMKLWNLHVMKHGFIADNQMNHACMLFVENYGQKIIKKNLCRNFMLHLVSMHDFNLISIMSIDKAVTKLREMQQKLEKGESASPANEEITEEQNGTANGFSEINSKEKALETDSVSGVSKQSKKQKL
Sequence of UniProt Q14534 (Q14534 whole entry, looked up): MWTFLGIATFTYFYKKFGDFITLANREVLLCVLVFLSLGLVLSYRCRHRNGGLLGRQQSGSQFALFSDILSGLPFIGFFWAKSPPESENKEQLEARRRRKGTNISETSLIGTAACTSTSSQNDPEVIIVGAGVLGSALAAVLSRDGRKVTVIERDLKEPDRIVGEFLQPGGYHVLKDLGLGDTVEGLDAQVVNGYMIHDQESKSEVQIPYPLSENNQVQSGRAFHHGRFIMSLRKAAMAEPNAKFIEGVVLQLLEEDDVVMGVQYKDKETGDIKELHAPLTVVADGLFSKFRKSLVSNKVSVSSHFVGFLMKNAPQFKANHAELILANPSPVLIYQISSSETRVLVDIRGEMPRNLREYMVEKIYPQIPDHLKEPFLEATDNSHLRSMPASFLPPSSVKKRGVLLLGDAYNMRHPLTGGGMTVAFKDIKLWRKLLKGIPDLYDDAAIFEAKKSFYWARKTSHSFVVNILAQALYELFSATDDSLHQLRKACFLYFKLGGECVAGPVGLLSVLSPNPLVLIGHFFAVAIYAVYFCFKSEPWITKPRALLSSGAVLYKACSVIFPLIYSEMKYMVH

| Target | log2 fold change (lapatinib) | log2 fold change (pictilisib) | log2 fold change (crizotinib) | log2 fold change [1] | log2 fold change (duvelisib) | log2 fold change (gandotinib) | log2 fold change (tozasertib) | log2 fold change (doramapimod) | log2 fold change (bafetinib) | log2 fold change [2] |
| --- | --- | --- | --- | --- | --- | --- | --- | --- | --- | --- |
| STK24 (UniProt B4DR80) | 0.006 | 0 | 0.044 | 0.034 | -0.016 | 0.089 | 0.001 | -0.054 | 0.004 | 0 |
| STAT2 (UniProt P52630) | 0.005 | -0.024 | -0.146 | 0.008 | 0.004 | -0.082 | 0.047 | 0.037 | -0.078 | 0.093 |
| SNW1 (UniProt Q13573) | 0.019 | -0.002 | 0.002 | 0.155 | -0.018 | -0.037 | -0.01 | -0.002 | -0.002 | -0.007 |
| SRRT (UniProt Q9BXP5) | 0.005 | -0.029 | -0.055 | 0.059 | -0.007 | -0.072 | 0.032 | 0.066 | -0.023 | -0.018 |
| SHC1 isoform 6 (UniProt P29353) | 0.019 | -0.057 | 0.001 | 0.577 (active) | 0.005 | -0.106 | 0.005 | 0.065 | -0.034 | -0.175 |
| STK39 (UniProt Q9UEW8) | 0.011 | -0.038 | -0.063 | -0.012 | 0.087 | -0.044 | 0.021 | 0.032 | -0.03 | 0.057 |
| SQLE (UniProt Q14534) | -0.056 | -0.04 | -0.057 | -0.025 | -0.057 | -0.028 | 0.068 | -0.035 | -0.047 | 0.031 |
| SRP54 (UniProt P61011) | 0.021 | -0.021 | 0.019 | -0.035 | -0.024 | 0.039 | -0.004 | 0.041 | -0.029 | 0.04 |
| TANGO6 (UniProt Q9C0B7) | -0.054 | -0.002 | -0.065 | -0.102 | 0.005 | 0.037 | -0.023 | 0.014 | -0.064 | 0.115 |
| SMN1 (UniProt Q16637) | 0.086 | 0.035 | -0.183 | -0.031 | 0.021 | -0.056 | 0.049 | 0.022 | 0.036 | 0.158 |
| SLC25A44 (UniProt Q96H78) | -0.031 | -0.014 | -0.034 | -0.069 | 0.233 | 0.047 | -0.008 | -0.01 | -0.037 | 0.166 |
| TARDBP (UniProt Q13148) | 0.002 | 0.145 | 0.018 | 0.005 | -0.045 | 0.115 | 0.022 | 0.282 | -0.055 | 0.044 |
| SUZ12 (UniProt Q15022) | 0.015 | 0.043 | -0.021 | 0.048 | -0.016 | 0.027 | 0.006 | 0 | -0.113 | 0.009 |
| STK38 (UniProt Q15208) | -0.024 | 0.061 | 0.001 | 0.017 | 0.017 | 0.159 | 0.029 | -0.001 | -0.104 | -0.071 |
| SMG6 (UniProt Q86US8) | 0.009 | -0.032 | 0.028 | -0.097 | -0.1 | 0.025 | -0.096 | 0.051 | -0.049 | 0.039 |
| SMARCAD1 isoform 2 (UniProt Q9H4L7) | -0.005 | -0.015 | -0.073 | -0.019 | -0.013 | -0.044 | 0.018 | 0.003 | -0.045 | 0.008 |
| SH3BGRL2 (UniProt Q9UJC5) | 0.021 | 0.012 | -0.025 | 0.342 (active) | -0.007 | -0.116 | -0.078 | 0.021 | -0.058 | -0.184 |
| TANK (UniProt Q92844) | 0.038 | -0.03 | 0.27 | 0.021 | -0.026 | 0.141 | 0.108 | -0.038 | 0.023 | -0.162 |
| STAU1 (UniProt O95793) | -0.018 | 0.03 | 0.005 | 0.27 (active) | 0.019 | -0.086 | 0.014 | 0.056 | -0.089 | -0.062 |
| SLC25A25 isoform 3 (UniProt Q6KCM7) | -0.004 | 0.021 | -0.039 | 0.013 | -0.014 | -0.047 | 0 | 0.015 | 0.013 | 0.043 |
| SMIM8 (UniProt Q96KF7) | -0.053 | -0.079 | -0.041 | -0.146 | 0.019 | 0.128 | -0.038 | -0.059 | -0.035 | 0.018 |
| SRSF9 (UniProt Q13242) | 0.014 | 0.046 | 0.006 | -0.019 | 0.011 | -0.003 | 0.019 | 0.085 | -0.028 | 0.053 |
| STARD3 isoform 3 (UniProt Q14849) | -0.094 | -0.087 | -0.024 | -0.072 | -0.005 | 0.027 | -0.075 | 0.021 | -0.209 | 0.084 |
| STK4 (UniProt Q13043) | -0.029 | -0.025 | 0.382 | -0.104 | 0.004 | 0.504 (active) | 0.27 | -0.027 | -0.053 | 0.062 |
| SPC25 (UniProt Q9HBM1) | 0.029 | 0.029 | 0.001 | -0.01 | -0.021 | -0.007 | -0.013 | -0.005 | -0.031 | 0.011 |
| TADA3 (UniProt O75528) | -0.005 | 0.009 | 0.017 | -0.09 | -0.002 | 0.143 | 0.066 | 0.006 | -0.051 | 0.087 |
| SLC16A1 (UniProt P53985) | -0.009 | 0.019 | 0.006 | -0.341 (active) | -0.011 | 0.22 | -0.008 | -0.017 | -0.041 | 0.246 (active) |
| SMC2 (UniProt O95347) | -0.019 | 0.013 | -0.028 | 0.121 | -0.009 | -0.177 | 0.014 | 0.037 | -0.02 | -0.059 |
| SSNA1 (UniProt O43805) | 0.012 | -0.015 | 0.138 | 0.003 | -0.038 | 0.061 | 0.045 | 0.019 | -0.014 | -0.034 |
| SSB (UniProt P05455) | -0.024 | 0.015 | 0.046 | 0.05 | -0.01 | -0.03 | 0.009 | -0.032 | 0.017 | -0.036 |
